Compounds with a hit are over-represented: about 2.6% of the library has one in this group of screens.
Myeloid diff MLP: induction of myeloid progenitor differentiation, primary screen, cell-based, flow cytometry, MLPCN library; ER-HoxA9 myeloid progenitors, lysozyme-GFP differentiation; calls only at 10 µM; 360,000 compounds, 1% hits; AID 624256, 2012;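 active = normalized GFP-positive differentiation at or above the plate's own cutoff, the solvent-only control mean plus 3 SD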;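 note: cells exposed to compound for four days before flow analysis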
CRFR2-BP ag: agonists of CRF-BP/CRF-R2 complex, primary screen, cell-based, HEK293, calcium dye fluorescence, uHTS; CRF-binding protein / CRF receptor 2 complex (human); AID 588473, 2011; 350,000 compounds, 0.46% hits; activation, % at 13.2 µM; calcium dye fluorescence (FLIPR); percent of saturating CRF peptide response;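 active = activation of at least 50%, plus an integration ratio under a set limit after plate pattern correction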;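 note: plate controls were neutral control wells without compound for no effect and CRF at EC100 for full effect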
TPT1 inh: Candida albicans TPT1 enzyme inhibitors, primary screen, biochemical, fluorescence polarization; recombinant caTPT1, FP RNA substrate dephosphorylation; inhibition, % at 5 µM; 300,000 compounds, 0.81% hits; AID 1962, 2009;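 active = inhibition above the mean of all tested compounds plus 3 SD, set per screening campaign, cut at about 24% in these data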;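 note: plate controls were DMSO alone for no effect and ferristatin control at 100 nM for full effect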
IDE cell inh: human IDE inhibitors in live cells, primary screen, fluorescence polarization, HEK cells, FAbetaB substrate; Insulin-degrading enzyme (Homo sapiens), P14735; FAbetaB cleavage; inhibition, % at 5.59 µM; 320,000 compounds, 0.41% hits; AID 434962, 2010;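 active = percent inhibition above the average of all tested compounds plus 3 SD, set per screening campaign, cut at about 16% in these data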;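 note: IDE supplied by intact live HEK cells; FP after avidin binding of uncleaved biotin substrate so inhibition keeps polarization high; 0% = DMSO wells and 100% = 60 µM reference IDE inhibitor Ii1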
Target sequence (P14735 whole entry, looked up): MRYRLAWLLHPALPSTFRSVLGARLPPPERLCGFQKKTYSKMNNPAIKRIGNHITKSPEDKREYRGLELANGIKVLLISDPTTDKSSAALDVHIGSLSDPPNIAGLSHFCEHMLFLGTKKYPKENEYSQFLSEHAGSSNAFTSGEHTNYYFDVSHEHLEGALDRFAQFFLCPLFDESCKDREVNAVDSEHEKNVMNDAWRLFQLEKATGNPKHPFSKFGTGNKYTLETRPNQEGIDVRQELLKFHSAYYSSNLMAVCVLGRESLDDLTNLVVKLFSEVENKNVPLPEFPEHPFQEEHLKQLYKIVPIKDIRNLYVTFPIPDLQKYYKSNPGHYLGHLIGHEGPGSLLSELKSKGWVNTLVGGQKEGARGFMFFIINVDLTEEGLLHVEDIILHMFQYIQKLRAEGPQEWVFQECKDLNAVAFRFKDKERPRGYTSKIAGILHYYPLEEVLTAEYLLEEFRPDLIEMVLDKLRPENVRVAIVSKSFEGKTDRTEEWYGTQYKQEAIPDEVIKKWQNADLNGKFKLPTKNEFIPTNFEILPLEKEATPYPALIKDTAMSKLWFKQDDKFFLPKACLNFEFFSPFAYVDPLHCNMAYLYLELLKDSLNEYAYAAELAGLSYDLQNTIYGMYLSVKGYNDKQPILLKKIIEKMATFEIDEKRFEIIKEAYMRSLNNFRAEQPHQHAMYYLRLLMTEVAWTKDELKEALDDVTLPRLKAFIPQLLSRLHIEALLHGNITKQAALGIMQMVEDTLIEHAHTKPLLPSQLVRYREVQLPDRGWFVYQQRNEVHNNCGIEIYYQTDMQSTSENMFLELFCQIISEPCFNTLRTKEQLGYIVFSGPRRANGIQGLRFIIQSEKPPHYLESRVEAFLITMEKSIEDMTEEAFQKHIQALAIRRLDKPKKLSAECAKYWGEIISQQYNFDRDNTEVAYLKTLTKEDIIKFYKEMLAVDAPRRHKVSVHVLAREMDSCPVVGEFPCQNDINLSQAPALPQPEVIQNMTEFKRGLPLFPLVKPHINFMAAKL
IDE act: human IDE activators in live cells, primary screen, fluorescence polarization, HEK cells, FAbeta-B substrate | Insulin-degrading enzyme (Homo sapiens), P14735 | FAbeta-B cleavage; 0% vehicle, 100% cell-free pure enzyme wells | activation, % at 5.96 µM | 340,000 compounds, 0.073% hits | AID 493087, 2011;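 active = activation above the mean of all tested compounds plus 3 SD, set per screening campaign, cut at about 17% in these data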
CRFR2-BP antag: antagonists of CRF-BP/CRF-R2 complex, primary screen, cell-based, HEK293, calcium dye fluorescence, uHTS. CRF-induced calcium fluorescence. inhibition, % at 11.8 µM. 350,000 compounds, 0.59% hits. AID 588475, 2011;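 active = inhibition of the ligand-induced calcium signal above about 50% at the single tested concentration, limit read from the data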
Myeloid diff CP1: inducers of myeloid progenitor differentiation, confirmation, cell-based, GFP/Mac1 flow cytometry, cherry pick 01; shares compounds with Myeloid diff MLP; ER-HoxA9 myeloid progenitors, GFP/Mac1 double-positive flow; calls only; 2,300 compounds, 2% hits; AID 651706, 2012;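 active = share of green or green-and-red cells above 9 and 9% in run 1 or 4 and 3% in run 2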
GFP autofluor: compound fluorescence in myeloid differentiation counter-screen. shares compounds with Myeloid diff MLP. ER-HoxA9 myeloid progenitors, no estrogen, GFP autofluorescence flow cytometry; vehicle wells 0%, positive control 100%. fluorescence response, % (no concentration beside the values). 2,300 compounds, 7.4% hits;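 active = over 5% cells positive for green fluorescent reporter, or over 2% positive for both it and APC stain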;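 note: range taken on the double positive population between DMSO and positive control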
Active calls of the source: *; i = inactive; ? = inconclusive; · = no result given; + = active, no number.

SMILES | Myeloid diff MLP | CRFR2-BP ag | TPT1 inh | IDE cell inh | IDE act | CRFR2-BP antag | Myeloid diff CP1 | GFP autofluor
O=C1N=C(N2CCOCC2)S/C1=C/c1ccc(-c2ccc(F)cc2)o1 | i | -0.3 | 11.4 | 1.3 | -5.0 | -6.2 | · | ·
O=C1NC(=Nc2cccc(O)c2)S/C1=C\c1cccc([N+](=O)[O-])c1 | i | 0.5 | -0.5 | -0.7 | 5.4 | 6.7 | · | ·
COc1cc(/C=C(\C#N)C(=O)N2CCOCC2)cc(Br)c1O | i | 3.5 | 16.7 | -2.0 | -0.1 | -10.3 | · | ·
O=C(N/N=C/c1ccncc1)c1cc2ccccc2cc1O | i | -0.8 | · | · | 2.4 | -9.5 | · | ·
N#C/C(=C\Nc1ccc2cn[nH]c2c1)c1nc(-c2ccc(Cl)cc2)cs1 | + | -0.2 | 13.1 | -3.0 | 1.2 | -1.3 | + | 0.0
COc1cc2c3c(c1)C(C)CC(C)(C)N3C(=O)C2=O (stereo not given) | i | -0.7 | -0.5 | 6.7 | 1.0 | -0.6 | · | ·
CCCCc1c(-c2ccc(OC)c(OC)c2)ncn1CCc1ccccc1OC | i | · | · | · | · | · | · | ·
COc1nc(OC)nc(N2CCCCCC2)n1 | i | -0.9 | -3.8 | 2.3 | -2.1 | 11.7 | i | 0.7
CCSC1=N/C(=C\c2ccc(C(=O)O)cc2)C(=O)S1 | i | -0.8 | -7.9 | -3.8 | 4.5 | 3.3 | · | ·
Cc1nn(-c2ccccc2)c(Cl)c1/C=N/NC(=O)c1cccc(S(=O)(=O)N2CCCC2)c1 | i | 0.1 | 1.9 | -3.6 | 6.2 | 2.7 | · | ·
CCOc1ccc(N2CC(C(=O)OCC(=O)c3ccc(OC)cc3)CC2=O)cc1 (stereo not given) | i | -0.8 | -4.9 | -1.7 | 1.3 | 4.2 | · | ·
Cc1cnc(C(=O)OCC(=O)Nc2c(Cl)cc(Cl)cc2Cl)cn1 | i | 0.5 | · | 2.0 | 5.4 | -2.8 | · | ·
CC(C)N1C(=O)S/C(=C/c2ccc(Sc3nc4ccccc4[nH]3)o2)C1=O | i | -1.0 | 0.8 | 4.5 | -3.6 | -20.6 | i | 0.0
COc1cc(SC)ccc1C(=O)Nc1ccc(Br)cn1 | i | 3.2 | 0.8 | -6.1 | 0.5 | -2.8 | · | ·
Cc1cc(C)c2nc(SCC(=O)Nc3ccccc3N3CCOCC3)c(C#N)cc2c1 | + | 0.0 | -0.3 | 4.7 | 5.0 | -4.5 | i | 0.0
CCOC(=O)N/N=C(\C)c1ccccc1OC(F)F | i | -0.2 | -1.2 | -0.5 | 4.0 | 3.0 | · | ·
Cc1ccc(S(=O)(=O)CCSc2nc(C)cc(C)c2C#N)cc1 | + | -0.2 | -0.2 | -0.8 | 5.4 | 12.1 | i | 0.0
Cc1[nH]c2ccccc2c1C(=O)/C=C\c1ccccc1Cl | + | -3.0 | -0.3 | 6.1 | -2.7 | -3.8 | i | 1.0
COc1ccc(C(=O)Nc2ccnn2C2CCN(C(=O)c3cnsn3)CC2)cc1 | i | -2.3 | -0.5 | -2.0 | -1.6 | 7.6 | · | ·
COc1ccc(OCCCC(=O)Nc2cccc([N+](=O)[O-])c2C)cc1 | i | -4.4 | -3.3 | 9.7 | -1.4 | 38.2 | · | ·
CC1CN(C(=O)CN2C(=O)NC3(CCCCCCC3)C2=O)CC(C)O1 (stereo not given) | + | -0.4 | 0.6 | -3.7 | 8.6 | -4.2 | i | 0.8
CC1(C)OC(=O)C(=CNc2ccc(F)cc2)C(=O)O1 | i | -0.1 | -2.3 | 0.1 | 4.3 | 2.8 | · | ·
c1ccc(-n2cc(CN3CCC(N4CCOCC4)CC3)c(-c3ccc4c(c3)OCO4)n2)cc1 | + | -0.4 | -1.7 | -0.5 | 7.2 | -44.2 | i | 0.5
O=C1CCC/C(=N/NC(=O)c2ccc(NS(=O)(=O)c3cccs3)cc2)C1 | i | -1.6 | 1.6 | 3.5 | -0.4 | 3.0 | i | 0.2
CCN(CC(=O)Nc1ccc(NC(C)=O)cc1)C(=O)C1(c2ccc(Cl)cc2)CCC1 | i | 1.2 | · | · | · | 9.6 | · | ·
SMILES | Myeloid diff MLP | CRFR2-BP ag | TPT1 inh | IDE cell inh | IDE act | CRFR2-BP antag | Myeloid diff CP1 | GFP autofluor
O=C1c2cccc3c([N+](=O)[O-])ccc(c23)C(=O)N1CCc1ccccn1 | ? | 2.0 | -1.4 | 5.3 | 5.5 | 22.7 | · | ·
Cc1ccc(NC(=O)C(c2ccccc2)c2ccccc2)c(O)c1 | · | 2.5 | 5.0 | -9.9 | 1.7 | 15.2 | · | ·
Cc1ccc(C(=O)N(C)CCOc2ccccc2)cc1S(=O)(=O)N1CCCCC1 | i | -1.1 | · | -1.5 | -1.1 | 6.1 | · | ·
CC1CCCCC1NC(=O)CSc1nc2ccccc2c(=O)n1Cc1ccco1 (stereo not given) | + | 0.5 | 1.9 | 6.2 | -0.1 | 15.6 | i | 0.3
Cc1cc(S(=O)(=O)ON2C(=O)c3ccccc3C2=O)ccc1F | i | 1.6 | -6.9 | -2.2 | 1.5 | 12.9 | · | ·
CC(C)N=C(NS(=O)(=O)NC(=O)c1ccccc1)c1ccccc1 | i | 0.9 | -6.0 | -6.5 | 4.7 | 1.0 | · | ·
CC(C)(C)NS(=O)(=O)c1ccc(CCC(=O)Nc2ccc3c(c2)OCO3)cc1 | + | -3.5 | -1.5 | 0.2 | 2.4 | 0.8 | i | 0.6
COc1cc(C(C(=O)NC2CCCCC2)N(CCN2CCOCC2)C(=O)C2COc3ccccc3O2)cc(OC)c1OC (stereo not given) | i | -4.7 | -0.9 | 1.7 | -0.1 | -0.6 | · | ·
CCOc1ccc(NC(=O)c2cccc3ccccc23)cc1 | + | 0.5 | -0.6 | 1.7 | 7.7 | 10.2 | i | 0.4
CC(Oc1ccccc1)C(=O)Nc1nc(-c2ccccn2)cs1 (stereo not given) | i | -1.1 | · | · | 2.9 | -7.8 | · | ·
CC(C)=CCC(C)(C)C1OCCN1C(=O)Nc1ccccc1 (stereo not given) | i | -0.1 | 2.4 | -3.5 | 3.5 | 1.4 | · | ·
Cc1ccc(C(C(=O)NC2CCCC2)N(C(=O)Cc2cccs2)c2cccc(C)c2C)o1 (stereo not given) | i | 16.6 | 2.2 | -1.0 | 1.1 | -14.8 | i | 0.0
Cc1cc(C(=O)OCC(=O)N2CCC(C)CC2)c2ccccc2n1 | i | -1.7 | · | 4.2 | 0.7 | 12.4 | · | ·
CSc1ccc(Cl)c(C(=O)Nc2cc(S(=O)(=O)N3CCOCC3)ccc2N2CCOCC2)c1 | i | 1.4 | · | 3.9 | 2.6 | -5.9 | · | ·
O=Cc1ccc(OCC(=O)Nc2ccccc2C(F)(F)F)cc1 | i | -2.1 | 1.6 | -2.3 | 3.9 | -5.1 | · | ·
CCOc1ccc(/C=C2\SC(=S)N(Nc3ccccc3)C2=O)cc1OC | i | 6.3 | 8.9 | -1.5 | 2.9 | -10.7 | · | ·
CCCCCn1nc(-c2ccccc2)c2nc3ccccc3nc21 | + | 175.6* | 2.8 | 0.0 | 3.1 | -255.6 | i | 82.0*
